For assay [1], the target named is Bile acid receptor (Homo sapiens) (UniProt Q96RI1). Nature of the assay: ATG_IR1_CIS: Attagene CIS-FACTORIAL HepG2 Assay for human Nuclear Receptor Subfamily 1 Group H Member 4 (NR1H4), IR1 submotif (AID 2282946; active means hit-call score of the fitted dose curve at least 0.9, where 1 is the maximum; inactive means score below 0.9). The following applies: IR1 reporter transcription, actives raise or lower the signal. The gist of the method:
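Readout: reporter transcript levels by RT-PCR with fluorescent capillary electrophoresis, from HepG2 cells transiently transfected with multiplexed cis-regulated reporters and dosed 24 h. Gain- or loss-of-signal fitted versus DMSO negative control.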

A short description of assay [2]: ATG_M_19_TRANS: Attagene TRANS-FACTORIAL HepG2 Assay for M19 Transcription Factor (Internal Marker) (AID 2282974). The following applies: HepG2 Attagene TRANS-FACTORIAL M19 internal marker reporter. The gist of the method:
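Cells: human HepG2, transiently transfected with multiplexed reporter transcription units. Exposure: 24 h. Detection: RT-PCR of reporter mRNA with capillary electrophoresis. Analysis: gain-of-signal vs DMSO.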

The target of assay [3] is Nuclear receptor subfamily 4 group A member 2 (Homo sapiens) (UniProt P43354). In words: ATG_NURR1_TRANS: Attagene TRANS-FACTORIAL HepG2 Assay for human Nuclear Receptor Related Protein 1 (NURR1) (AID 2282985). As to conditions: HepG2 Attagene TRANS reporter, mRNA readout. Summed up: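 Chimeric NR-Gal4 proteins were expressed in human HepG2 cells bearing GAL4-UAS reporter units, and induced reporter mRNA was quantified 24 h post-dosing by RT-PCR and capillary electrophoresis.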
Chain of Nuclear receptor subfamily 4 group A member 2 (Homo sapiens) (P43354 whole entry, looked up, the tested form may be a part): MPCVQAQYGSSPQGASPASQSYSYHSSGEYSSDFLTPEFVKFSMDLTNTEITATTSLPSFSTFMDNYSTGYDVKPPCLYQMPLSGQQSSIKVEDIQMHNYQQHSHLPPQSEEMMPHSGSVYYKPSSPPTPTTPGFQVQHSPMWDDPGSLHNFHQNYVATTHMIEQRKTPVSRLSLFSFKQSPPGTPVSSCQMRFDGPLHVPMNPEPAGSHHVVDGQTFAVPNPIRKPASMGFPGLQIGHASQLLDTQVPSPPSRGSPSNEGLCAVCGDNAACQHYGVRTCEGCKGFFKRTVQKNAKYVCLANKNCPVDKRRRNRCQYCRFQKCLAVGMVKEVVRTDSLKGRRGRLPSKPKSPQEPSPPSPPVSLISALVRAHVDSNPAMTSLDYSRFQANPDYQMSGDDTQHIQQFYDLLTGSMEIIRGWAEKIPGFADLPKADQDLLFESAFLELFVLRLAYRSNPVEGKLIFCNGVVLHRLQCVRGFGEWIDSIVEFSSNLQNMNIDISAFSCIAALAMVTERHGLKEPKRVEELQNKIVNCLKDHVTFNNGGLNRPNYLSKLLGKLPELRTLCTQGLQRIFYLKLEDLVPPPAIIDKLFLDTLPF

A short description of assay [4]: ATG_NF_kB_CIS: Attagene CIS-FACTORIAL HepG2 Assay for human Nuclear Factor Kappa B (NF-kB) (AID 2282991; active means hit-call score of the fitted dose curve at least 0.9, where 1 is the maximum; inactive means score below 0.9). The following applies: HepG2 Attagene cis-factorial NF-kB reporter mRNA; actives raise or lower the signal. The gist of the method:
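Endogenous transcription factor activity in HepG2 was captured via cis-regulated reporter constructs; after 24 h dosing, reporter mRNA was reverse-transcribed, amplified, fluorescently labelled and sized by capillary electrophoresis, with activity fitted bidirectionally relative to DMSO.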

Assay [5] deals with Nuclear receptor subfamily 1 group I member 2 (Homo sapiens) (UniProt O75469). In words: ATG_PXR_TRANS: Attagene TRANS-FACTORIAL HepG2 Assay for human Pregnane X Receptor (PXR) (AID 2283008). The gist of the method: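 Multiplexed TRANS reporter panel in HepG2; this component tracks PXR-Gal4-driven reporter mRNA after 24 h dosing, measured by RT-PCR with capillary electrophoresis fluorescence, fitted against DMSO.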
Chain of Nuclear receptor subfamily 1 group I member 2 (Homo sapiens) (O75469 whole entry, looked up, the tested form may be a part): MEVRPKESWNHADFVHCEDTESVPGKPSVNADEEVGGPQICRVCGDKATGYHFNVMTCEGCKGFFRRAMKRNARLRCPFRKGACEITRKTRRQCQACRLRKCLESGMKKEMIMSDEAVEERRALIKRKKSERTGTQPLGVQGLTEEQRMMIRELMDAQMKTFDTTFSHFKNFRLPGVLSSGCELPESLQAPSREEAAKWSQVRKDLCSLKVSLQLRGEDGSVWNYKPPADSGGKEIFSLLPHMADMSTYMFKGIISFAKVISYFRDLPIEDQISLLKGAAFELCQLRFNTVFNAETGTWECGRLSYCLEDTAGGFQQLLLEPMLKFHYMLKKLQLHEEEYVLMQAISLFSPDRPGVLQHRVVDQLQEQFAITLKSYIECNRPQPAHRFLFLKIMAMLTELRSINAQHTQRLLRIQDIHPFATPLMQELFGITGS

The target of assay [6] is human RAR-related Orphan Receptor gamma (RORg), RORC (gene 6097) (UniProt P51449). Nature of the assay: ATG_RORg_TRANS: Attagene TRANS-FACTORIAL HepG2 Assay for human RAR-related Orphan Receptor gamma (RORg) (AID 2283011). The gist of the method:
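Transient MRTU transfection of HepG2 (TRANS format, exogenous NR-Gal4 chimera). 24 h dosing. Total RNA → oligo(dT) RT → PCR → 6-FAM labelling → HpaI cut → CE. Gain vs DMSO.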

In assay [7] the target is human Vitamin D Receptor (VDR), VDR (gene 7421) (UniProt P11473). In words: ATG_VDR_TRANS: Attagene TRANS-FACTORIAL HepG2 Assay for human Vitamin D Receptor (VDR) (AID 2283022). Summed up: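 RT-PCR/capillary electrophoresis read-out of reporter mRNA induction in transiently transfected HepG2; 24 h dosing; chimeric NR-Gal4 (TRANS format); gain-of-signal fit against DMSO baseline.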
Chain of human Vitamin D Receptor (VDR), VDR (gene 7421) (P11473 whole entry, looked up, the tested form may be a part): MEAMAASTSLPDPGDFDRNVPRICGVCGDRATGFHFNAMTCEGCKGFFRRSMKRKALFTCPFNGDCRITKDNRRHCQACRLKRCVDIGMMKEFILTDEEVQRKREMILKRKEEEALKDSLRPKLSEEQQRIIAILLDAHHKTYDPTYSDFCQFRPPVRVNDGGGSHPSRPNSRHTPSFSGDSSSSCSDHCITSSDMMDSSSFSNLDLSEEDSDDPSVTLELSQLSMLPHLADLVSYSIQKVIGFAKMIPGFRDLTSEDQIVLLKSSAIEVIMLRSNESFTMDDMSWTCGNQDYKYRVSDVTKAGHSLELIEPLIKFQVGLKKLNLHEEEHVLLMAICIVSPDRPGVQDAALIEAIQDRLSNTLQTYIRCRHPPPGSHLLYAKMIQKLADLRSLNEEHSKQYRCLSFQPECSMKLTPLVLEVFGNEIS

Assay [8] deals with Retinoic acid receptor alpha (Homo sapiens) (UniProt P10276). In words: ATG_DR5_RAR_CIS: Attagene CIS-FACTORIAL HepG2 Assay for human Retinoic Acid Receptor Alpha (RARE), DR5 submotif (AID 2282934; active means hit-call score of the fitted dose curve at least 0.9, where 1 is the maximum; inactive means score below 0.9). As to conditions: HepG2 Attagene cis-factorial RARE DR5 reporter, mRNA; actives raise or lower the signal. The gist of the method: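 HepG2 cells transiently transfected with multiplexed reporter units under cis (DR5 RARE) promoters, so endogenous transcription factor activity is measured. After 24 h compound exposure, reporter mRNA is quantified by RT-PCR with fluorescent labelling and capillary electrophoresis; bidirectional fitting versus DMSO.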

Assay [9] concerns the target Glucocorticoid receptor (Homo sapiens) (UniProt P04150). Nature of the assay: ATG_GR_TRANS: Attagene TRANS-FACTORIAL HepG2 Assay for human Glucocorticoid Receptor (GR) (AID 2282978).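 Further: activators score as hits since higher reporter transcript over DMSO is fitted.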 As to conditions: HepG2 Attagene TRANS GR reporter, mRNA transcription. Summed up: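 In this trans-factorial format, exogenous NR-GAL4 chimeric proteins in transfected HepG2 cells regulate GAL4-UAS reporter transcription. After 24 h treatment, reporter mRNA induction relative to DMSO is read by RT-PCR and capillary electrophoresis.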

For assay [10], the target named is Oxysterols receptor LXR-alpha (Homo sapiens) (UniProt Q13133). In words: ATG_LXRa_TRANS: Attagene TRANS-FACTORIAL HepG2 Assay for human Liver X Receptor alpha (LXRa) (AID 2282980). As to conditions: HepG2 Attagene TRANS reporter, LXRa transactivation. Summed up: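 Read-out: reporter transcript levels by RT-PCR plus capillary electrophoresis, fluorescence intensity. Transiently transfected HepG2, exogenous NR-GAL4 chimera, GAL4-UAS reporters; 24 h compound exposure. Activity = increase over DMSO negative control.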
Chain of Oxysterols receptor LXR-alpha (Homo sapiens) (Q13133 whole entry, looked up, the tested form may be a part): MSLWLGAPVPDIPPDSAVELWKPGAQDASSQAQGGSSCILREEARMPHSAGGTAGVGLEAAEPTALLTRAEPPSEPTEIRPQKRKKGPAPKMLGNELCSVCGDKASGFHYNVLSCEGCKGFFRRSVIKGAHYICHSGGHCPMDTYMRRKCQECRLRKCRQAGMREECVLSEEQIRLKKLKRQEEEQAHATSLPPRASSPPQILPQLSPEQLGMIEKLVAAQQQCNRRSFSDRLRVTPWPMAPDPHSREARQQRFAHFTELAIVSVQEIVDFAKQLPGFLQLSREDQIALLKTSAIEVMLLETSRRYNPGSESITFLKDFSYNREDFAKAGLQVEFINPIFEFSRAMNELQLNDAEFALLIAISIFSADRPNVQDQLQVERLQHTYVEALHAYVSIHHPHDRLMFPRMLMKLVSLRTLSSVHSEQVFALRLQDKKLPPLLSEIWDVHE

For assay [11], the target named is human Peroxisome Proliferator-activated Receptor alpha (PPARa), PPARA (gene 5465) (UniProt Q07869). In words: ATG_PPARa_TRANS: Attagene TRANS-FACTORIAL HepG2 Assay for human Peroxisome Proliferator-activated Receptor alpha (PPARa) (AID 2283001).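 On AC50: potency for gain of reporter signal over DMSO so agonist or activator.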 The gist of the method:
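Exposure: 24 h, transiently transfected HepG2 cells. Endpoint: GAL4-UAS reporter mRNA, RT-PCR with capillary electrophoresis fluorescence. Baseline: DMSO; increases fitted.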

Assay [12] deals with Retinoic acid receptor RXR-alpha (Homo sapiens) (UniProt P19793). In words: ATG_RXRa_TRANS: Attagene TRANS-FACTORIAL HepG2 Assay for human Retinoid X Receptor alpha (RXRa) (AID 2283012). Summed up:
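Read-out: fluorescent reporter-transcript fragments quantified by capillary electrophoresis after RT-PCR. Transiently transfected HepG2 cells carrying GAL4-UAS reporters and NR-GAL4 chimeras were exposed to chemical for 24 h; activity scored as increase over DMSO.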

A short description of assay [13]: CCTE_Harrill_HTTr_Viability_MCF7: CCTE's 6-hour Cell Viability Assessment for the High-Throughput Transcriptomics (HTTr) Platform, in MCF-7 cells cultured in DMEM + 10% fetal bovine serum, Harrill Lab (AID 2284010; active means hit-call score of the fitted dose curve at least 0.9, where 1 is the maximum; inactive means score below 0.9). Summed up:
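PI exclusion, high-content imaging; 8-pt dilution series, 6 h exposure; bidirectional fit vs DMSO (neg. ctrl/baseline); gain of signal = loss of membrane integrity.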

Assay [14] in a line: CCTE_Harrill_HTTr_Apoptosis_MCF7: CCTE's 6-hour Apoptosis Assessment for the High-Throughput Transcriptomics (HTTr) Platform, in MCF-7 cells cultured in DMEM + 10% fetal bovine serum, Harrill Lab (AID 2284011; active means hit-call score of the fitted dose curve at least 0.9, where 1 is the maximum; inactive means score below 0.9). The gist of the method:
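Read-out: CellEvent Caspase 3/7 Green signal by high content imaging, gain-of-signal indicating apoptosis. MCF-7 cells, DMEM + 10% FBS, eight-point dilution series, 6 h exposure. Curves fitted bidirectionally relative to DMSO negative control.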

Assay [15] can be described thus: ATG_PPRE_CIS: Attagene CIS-FACTORIAL HepG2 Assay for human Peroxisome Proliferator-activated Response Element (PPRE) (AID 2282958; active means hit-call score of the fitted dose curve at least 0.9, where 1 is the maximum; inactive means score below 0.9). As to conditions: HepG2 PPRE cis-element reporter, Attagene transcription factor profiling; actives raise or lower the signal. Summed up: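 Cells are first transfected transiently with the multiplexed reporter library, then dosed for 24 h. Total RNA is reverse-transcribed, amplified, fluorescently end-labeled and HpaI-cut before capillary electrophoresis; activity is fitted bidirectionally against DMSO controls.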

Assay [16] concerns the target Nuclear receptor subfamily 1 group I member 3 (Homo sapiens) (UniProt Q14994). In words: ATG_CAR_TRANS: Attagene TRANS-FACTORIAL HepG2 Assay for human Constitutive Androstane Receptor (CAR) (AID 2282969).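 Further: activators raise reporter mRNA above DMSO so AC50 marks induction.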 The following applies: HepG2 Attagene TRANS-FACTORIAL CAR reporter. The gist of the method: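 Steps: transient transfection of HepG2 with multiple GAL4-UAS reporter units; 24 h compound incubation; RNA isolation, RT-PCR, 6-FAM primer extension, HpaI digest; capillary electrophoresis. Gain-of-signal relative to DMSO negative control.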

The target in assay [17] is human Peroxisome Proliferator-activated Receptor delta (PPARd), PPARD (gene 5467) (UniProt Q03181). In words: ATG_PPARd_TRANS: Attagene TRANS-FACTORIAL HepG2 Assay for human Peroxisome Proliferator-activated Receptor delta (PPARd) (AID 2283002). The gist of the method:
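HepG2 cells transiently transfected with multiplexed GAL4-UAS reporter units and exogenous chimeric NR-Gal4 proteins; 24 h compound exposure. Reporter mRNA measured by RT-PCR, 6-FAM labelling, HpaI digestion and capillary electrophoresis; gain of signal versus DMSO.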

The target in assay [18] is human RAR-related Orphan Receptor beta (RORb), RORB (gene 6096) (UniProt Q92753). Nature of the assay: ATG_RORb_TRANS: Attagene TRANS-FACTORIAL HepG2 Assay for human RAR-related Orphan Receptor beta (RORb) (AID 2283010). The gist of the method: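 HepG2, transient MRTU transfection (GAL4-UAS reporters, exogenous NR-Gal4 chimeras); 24 h compound exposure; total RNA → RT-PCR → 6-FAM primer extension → HpaI digest → CE fluorescence. Positive direction vs DMSO baseline.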

A short description of assay [19]: ATG_XTT_Cytotoxicity: Cytotoxicity Assessment in the Attagene TRANS-FACTORIAL HepG2 Assay (AID 2283584). Summed up: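 XTT readout of cell number in transfected HepG2 cells, 24 h post-dosing; DMSO serves as negative control and baseline, with activity taken as loss of viability signal.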
Assay [20] can be described thus: TOX21_p53_BLA_p3_viability: Viability Assessment in the Tox21 HCT-116 p53 Agonism Beta-lactamase Assay, Phase 3 (AID 2283593).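 Further: cells exposed to compound for 16 h before reading.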 Summed up: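 HCT-116 cells (4000/well) rested 5 h at 37C, then got DMSO compounds by pin tool (217-fold dilution) for 16 h at 37C, 5% CO2. After the bla read, CellTiter-Glo was added and luminescence read at 30 min, room temperature.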

The values that follow come from PubChem BioAssay (EPA / NIEHS).

Structures are written as SMILES. Results filed as inconclusive are left out. Calls of active or inactive are those of the source. How the source made its calls, unless noted: active means hit-call score of the fitted dose curve at least 0.9, where 1 is the maximum; inconclusive means response in the unintended direction; inactive means score below 0.9.

Chain of human Peroxisome Proliferator-activated Receptor delta (PPARd), PPARD (gene 5467) (Q03181 whole entry, looked up, the tested form may be a part): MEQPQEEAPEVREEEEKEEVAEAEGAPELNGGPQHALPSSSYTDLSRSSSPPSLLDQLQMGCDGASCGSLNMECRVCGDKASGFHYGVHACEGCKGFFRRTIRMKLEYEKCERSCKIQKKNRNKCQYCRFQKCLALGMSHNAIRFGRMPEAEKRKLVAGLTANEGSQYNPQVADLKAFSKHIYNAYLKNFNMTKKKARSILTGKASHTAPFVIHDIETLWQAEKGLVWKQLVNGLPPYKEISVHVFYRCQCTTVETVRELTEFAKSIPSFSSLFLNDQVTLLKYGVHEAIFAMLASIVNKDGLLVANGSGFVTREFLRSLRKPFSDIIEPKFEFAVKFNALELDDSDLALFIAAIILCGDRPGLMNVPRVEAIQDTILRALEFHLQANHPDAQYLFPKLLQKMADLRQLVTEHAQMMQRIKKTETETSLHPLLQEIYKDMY
Chain of Glucocorticoid receptor (Homo sapiens) (P04150 whole entry, looked up, the tested form may be a part): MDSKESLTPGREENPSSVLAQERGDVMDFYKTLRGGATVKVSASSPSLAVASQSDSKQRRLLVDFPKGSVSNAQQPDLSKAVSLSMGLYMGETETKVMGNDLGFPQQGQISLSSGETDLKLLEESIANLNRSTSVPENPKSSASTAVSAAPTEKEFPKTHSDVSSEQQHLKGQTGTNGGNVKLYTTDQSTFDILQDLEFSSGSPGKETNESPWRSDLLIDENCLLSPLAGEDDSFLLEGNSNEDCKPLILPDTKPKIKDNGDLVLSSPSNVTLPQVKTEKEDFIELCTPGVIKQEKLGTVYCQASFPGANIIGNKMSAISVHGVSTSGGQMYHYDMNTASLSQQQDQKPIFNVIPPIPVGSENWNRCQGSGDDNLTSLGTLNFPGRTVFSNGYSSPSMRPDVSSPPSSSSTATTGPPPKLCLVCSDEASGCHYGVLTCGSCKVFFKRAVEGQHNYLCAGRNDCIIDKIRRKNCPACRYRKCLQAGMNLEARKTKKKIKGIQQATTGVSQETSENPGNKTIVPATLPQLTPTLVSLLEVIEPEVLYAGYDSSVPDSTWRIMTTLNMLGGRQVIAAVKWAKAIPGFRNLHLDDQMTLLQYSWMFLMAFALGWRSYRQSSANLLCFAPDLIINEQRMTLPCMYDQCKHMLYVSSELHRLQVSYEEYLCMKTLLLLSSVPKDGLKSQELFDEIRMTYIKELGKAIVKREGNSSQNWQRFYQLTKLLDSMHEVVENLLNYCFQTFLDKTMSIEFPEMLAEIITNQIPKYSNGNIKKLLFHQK
Chain of Bile acid receptor (Homo sapiens) (Q96RI1 whole entry, looked up): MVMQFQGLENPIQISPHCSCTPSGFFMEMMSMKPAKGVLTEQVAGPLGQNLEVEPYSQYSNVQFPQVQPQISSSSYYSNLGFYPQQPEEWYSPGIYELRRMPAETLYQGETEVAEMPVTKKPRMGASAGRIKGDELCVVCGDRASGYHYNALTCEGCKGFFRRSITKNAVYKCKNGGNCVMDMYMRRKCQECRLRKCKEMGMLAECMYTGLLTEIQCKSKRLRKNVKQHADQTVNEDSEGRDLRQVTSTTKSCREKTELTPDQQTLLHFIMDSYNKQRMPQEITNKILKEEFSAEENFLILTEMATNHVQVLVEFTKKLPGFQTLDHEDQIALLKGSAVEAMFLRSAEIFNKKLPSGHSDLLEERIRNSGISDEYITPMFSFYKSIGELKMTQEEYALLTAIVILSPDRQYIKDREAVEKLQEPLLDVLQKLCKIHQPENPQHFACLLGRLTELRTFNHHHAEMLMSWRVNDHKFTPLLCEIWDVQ
Chain of human RAR-related Orphan Receptor gamma (RORg), RORC (gene 6097) (P51449 whole entry, looked up, the tested form may be a part): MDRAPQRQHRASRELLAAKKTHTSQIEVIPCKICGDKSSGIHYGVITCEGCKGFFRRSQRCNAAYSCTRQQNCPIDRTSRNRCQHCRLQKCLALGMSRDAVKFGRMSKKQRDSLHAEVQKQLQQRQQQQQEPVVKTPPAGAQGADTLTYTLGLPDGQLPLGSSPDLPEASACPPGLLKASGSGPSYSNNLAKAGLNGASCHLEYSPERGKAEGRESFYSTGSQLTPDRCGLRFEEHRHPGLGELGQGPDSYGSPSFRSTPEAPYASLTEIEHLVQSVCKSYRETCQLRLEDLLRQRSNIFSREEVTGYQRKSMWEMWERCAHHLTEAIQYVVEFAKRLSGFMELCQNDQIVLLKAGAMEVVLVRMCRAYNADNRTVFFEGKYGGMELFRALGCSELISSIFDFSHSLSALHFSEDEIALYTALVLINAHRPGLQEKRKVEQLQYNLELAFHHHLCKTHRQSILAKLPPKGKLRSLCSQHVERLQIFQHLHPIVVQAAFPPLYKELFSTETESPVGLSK
Chain of Nuclear receptor subfamily 1 group I member 3 (Homo sapiens) (Q14994 whole entry, looked up, the tested form may be a part): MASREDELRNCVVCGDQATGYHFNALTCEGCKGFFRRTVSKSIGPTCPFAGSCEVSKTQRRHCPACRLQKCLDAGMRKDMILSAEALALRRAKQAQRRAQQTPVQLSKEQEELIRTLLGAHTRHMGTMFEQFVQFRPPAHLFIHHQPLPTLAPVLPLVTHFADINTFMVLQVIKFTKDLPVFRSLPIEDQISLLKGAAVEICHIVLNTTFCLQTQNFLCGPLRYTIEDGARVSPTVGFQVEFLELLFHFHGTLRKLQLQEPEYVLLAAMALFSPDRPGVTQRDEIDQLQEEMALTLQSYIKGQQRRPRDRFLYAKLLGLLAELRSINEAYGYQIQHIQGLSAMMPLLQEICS
Chain of human Peroxisome Proliferator-activated Receptor alpha (PPARa), PPARA (gene 5465) (Q07869 whole entry, looked up, the tested form may be a part): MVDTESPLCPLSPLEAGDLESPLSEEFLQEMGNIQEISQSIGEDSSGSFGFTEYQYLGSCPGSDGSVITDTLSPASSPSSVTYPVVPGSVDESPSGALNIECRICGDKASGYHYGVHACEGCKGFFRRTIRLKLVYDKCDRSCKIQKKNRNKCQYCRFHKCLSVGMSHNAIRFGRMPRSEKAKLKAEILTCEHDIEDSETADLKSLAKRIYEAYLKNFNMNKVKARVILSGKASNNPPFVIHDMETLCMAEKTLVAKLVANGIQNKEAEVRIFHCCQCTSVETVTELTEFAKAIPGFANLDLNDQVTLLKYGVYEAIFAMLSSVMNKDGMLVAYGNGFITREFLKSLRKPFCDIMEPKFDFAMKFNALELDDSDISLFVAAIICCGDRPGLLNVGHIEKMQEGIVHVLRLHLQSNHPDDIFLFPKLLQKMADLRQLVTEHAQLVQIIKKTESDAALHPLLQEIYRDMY

Turning to `CCC(C)c1cc(C(C)(C)C)cc(-n2nc3ccccc3n2)c1O` (stereo not given), the call in assay [1], in assay [2], in assay [3], in assay [4], in [5] and in [6] was inactive. In [7], the compound was called inactive.
For `CN(C)CCC#N`, the compound was called inactive in [8], in assay [2], in [9], in assay [10], in assay [11] and in [6]. Besides, the compound was called inactive in assay [12], in [7], in [13] and in [14].
In the case of `CC(=O)/C=C/c1ccccc1`, the outcome in assay [15], in assay [16], in assay [3], in [17], in [5] and in assay [18] was inactive. Further, in [7], the compound was classed as inactive. Further, the AC50 (usually the concentration at which the activity in the assay is half-maximal) in [11] was 38.8 µM (active).
`Cc1cc(C)c(C2=C(OC(=O)CC(C)(C)C)C3(CCCC3)OC2=O)c(C)c1`: the compound was called inactive in assay [1], in [15], in assay [16], in assay [2], in assay [3] and in assay [4]. For the same compound, the outcome in [5] was inactive.
`c1ccc2c(c1)CCCC2`: the outcome in assay [1], in assay [2], in [9], in [18], in assay [6] and in [12] was inactive. Also, the compound was called inactive in assay [7], in assay [19] and in [20].
On to `O=CNC(N1CCN(C(NC=O)C(Cl)(Cl)Cl)CC1)C(Cl)(Cl)Cl` (stereo not given), for which the result in [15], in assay [9], in assay [10], in [3], in assay [4] and in assay [17] was inactive. Besides, the call in assay [7], in assay [19], in assay [13] and in [14] was inactive. Moreover, the AC50 in assay [5] was 6.57 µM (active).
For the compound `CSc1nc(N=[N+]=[N-])nc(NC(C)C)n1`, the compound was called inactive in [2], in assay [10], in assay [4], in assay [17], in [7] and in [19]. Further, in assay [20], the outcome was inactive. Besides, the concentration at half-maximal activity (AC50) in assay [5] is 14 µM (active).
